Among all 410,000 compounds or so, about 2,400 (0.59%) were called active. The sample holds actives, similar compounds and a random draw of the others, so the mix is not that of the screen. Rule as the data show it: active = max activation above about 30%; inactive = the rest.

The target in this experiment is D(3) dopamine receptor (Homo sapiens) (UniProt P35462). The experiment in a line: qHTS of D3 Dopamine Receptor Agonist: qHTS. Also: 0% is about no effect. Particulars: D3R DiscoveRx beta-arrestin cells, luminescence, 90 min; stronger effect = higher value. In outline: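 Cells at 1500/well, incubated overnight, then treated with pinned compounds (dopamine as control) for 90 min at 37 degrees C. DiscoveRx reagent added for 30 - 60 minutes at room temperature; luminescence read.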
Sequence of D(3) dopamine receptor (Homo sapiens) (P35462 whole entry, looked up): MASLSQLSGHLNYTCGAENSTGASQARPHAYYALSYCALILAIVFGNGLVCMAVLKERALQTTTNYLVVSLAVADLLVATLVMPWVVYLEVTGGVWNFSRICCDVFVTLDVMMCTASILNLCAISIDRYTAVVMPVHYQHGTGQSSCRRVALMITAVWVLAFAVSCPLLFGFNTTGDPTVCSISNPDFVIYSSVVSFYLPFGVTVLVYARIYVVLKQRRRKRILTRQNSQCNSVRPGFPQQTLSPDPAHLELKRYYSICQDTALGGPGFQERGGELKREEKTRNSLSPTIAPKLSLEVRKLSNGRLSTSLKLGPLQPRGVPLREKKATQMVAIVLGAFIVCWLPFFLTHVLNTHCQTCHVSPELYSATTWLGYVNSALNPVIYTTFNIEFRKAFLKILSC
`CCN1CCN(CCCNC(=O)c2ccc3c(c2)sc2nc(-c4ccc(OC)cc4)cn23)CC1`: the max activation was -6.77% (inactive). With `CCOCCn1c(C(C)C)nc2ccccc21` the figure was -2.13% (inactive); with `CCOC(=O)N1CCN(Cc2nc3cc(NC(=O)CC)ccc3n2CC)CC1`, -5.31% (inactive). To `CCCc1ccc(-c2c(C)sc(NC(=O)c3ccnn3C)c2C#N)cc1` belongs 57.1% (active); to `Cc1c(C)n(Cc2ccc(Cl)cc2)c2ccc(C(=O)N3CCN(c4ccccc4F)CC3)cc12`, -3.88% (inactive).

Take `O=C(Nc1ccon1)c1nc[nH]c1C(=O)NCc1ccccc1`: the max activation is 12.3% (inactive). On to `COc1ccc(-c2csc(-c3c(N)c(C(=O)c4ccc(OC)c(OC)c4)n4ccccc34)n2)cc1`, for which the max activation is 4.7% (inactive). As to `O=C(c1ccco1)N1CCN(C(=O)c2ccc(COc3ccc(F)cc3)o2)CC1`, the max activation was 1.73% (inactive). With `COc1ccc(-c2nc3sc(CCNS(=O)(=O)c4ccc(F)c(C)c4)c(C)n3n2)cc1` the figure was 6.72% (inactive). Turning to `O=C(CCCCn1c(=O)c2ccccc2n(CC(=O)Nc2cccc(C(F)(F)F)c2)c1=O)NCc1ccc2c(c1)OCO2`, the max activation was 6.91% (inactive). `Cc1ccc2nc(CN3CCN(S(=O)(=O)c4ccc(C)c(C)c4)CC3)oc2c1`: the max activation is -11.8% (inactive).

On to `COc1c(C)cc(C(=O)C2CCCN(S(=O)(=O)c3c(C)noc3C)C2)cc1C` (stereo not drawn), for which the max activation is 32.6% (active). As to `CCOC(=O)c1c(-c2ccc(OC)cc2)oc2ccc(OCc3ccc(C(=O)OC)cc3)cc12`, the max activation was 9.24% (inactive). `Cc1ccc(CNC(=O)C2CCCN2C(=O)NCc2ccccc2)cc1` (stereo not drawn): the max activation is 4.63% (inactive). With `O=C1CCN(CCc2ccccc2)CCN1CCOc1ccccc1`, the max activation was -27.1% (inactive). Regarding `COc1ccccc1N1CCN(c2ncnc3sc(C)c(-c4ccccc4)c23)CC1`, the max activation was 50.8% (active).

For the molecule `Cc1nc(SCCOc2ccc(Cl)cc2)[nH]c(=O)c1Cc1ccccc1`, the max activation is 1.02% (inactive).

As to `CCOC(=O)c1cc(OC(=O)c2ccccc2Cl)n(-c2ccccc2)n1`, the max activation is -8.96% (inactive).

For `O=C(CCSCc1ccccc1F)N1CCN(c2ccc(Cl)cc2)CC1`, the max activation is 57.2% (active). With `CCOC(=O)C1CCN(S(=O)(=O)c2c(C)noc2C)CC1` the figure was -8.75% (inactive); with `CC(Oc1ccccc1)C(=O)N[C@@H]1C(=O)N2[C@@H]1SC(C)(C)[C@@H]2C(=O)O` (stereo partly drawn), 8.72% (inactive).

With `O=C(NC1CCCCC1)c1ccc2c(c1)N(Cc1ccc(Cl)cc1)C(=O)c1ccccc1S2=O` (stereo not drawn), the max activation was 3.22% (inactive). `Cc1ccccc1C(=O)Nc1sc2c(c1C(=O)N1CCC(C)CC1)CCCC2`: the max activation was -2.21% (inactive). To `CCCCNc1c(-c2ccc(OC)c(Sc3ccc(OC)cc3)c2)nc2ccc(Cl)cn12` belongs 44.7% (active). To `Cc1ccc(C(=O)OCC(=O)NC2CCCCCCC2)cc1C` belongs 1.29% (inactive). With `Cc1cnc(CN(C)C(=O)CC2C(=O)NCCN2Cc2cccc(F)c2F)[nH]1` (stereo not drawn) the figure was 4.65% (inactive).

`O=C(Cn1nnc(-c2ccccc2)n1)NC(=O)NC1CCCC1`: the max activation was 4.92% (inactive). With `COC(=O)c1sccc1S(=O)(=O)N(CC(=O)Nc1ccc(C)c(F)c1)c1ccc(C)c(C)c1` the figure was -2.21% (inactive); with `Cc1ccc(NC(=O)CSc2nc3c([nH]c4ccccc43)c(=O)n2-c2ccccc2)cc1Cl`, -9.55% (inactive). To `COc1ccc(-c2noc(CSc3nnc(-c4ccccc4)n3-c3ccc(F)cc3)n2)c(OC)c1` belongs -1.45% (inactive). For the molecule `CCOC(=O)c1cc(-c2sc(NC(=O)c3ccccc3)nc2C)n(Cc2ccccc2)n1`, the max activation was 8.04% (inactive). On to `COc1ccc(N2CCN(C(=O)CSCc3nc(-c4ccccc4Cl)oc3C)CC2)cc1`, for which the max activation is 13.9% (inactive). With `OC(COc1cccc2ccccc12)CN1CCN(c2ccccn2)CC1` (stereo not drawn), the max activation was 66.5% (active). With `Cc1c(NS(=O)(=O)c2cc(C(=O)NCCc3ccc(F)cc3)cc(Cl)c2Cl)c(=O)n(-c2ccccc2)n1C` the figure was 0.49% (inactive); with `COc1ccc(OC)c(-c2csc(-c3c(N)c(C(=O)c4ccccc4)n4ccccc34)n2)c1`, -12% (inactive); with `CC1(C)S[C@@H]2[C@H](N=CN3CCCCCC3)C(=O)N2[C@H]1C(=O)O`, -22.5% (inactive). For the molecule `Cc1cccc(N2CCN(C(=O)CCSCc3ccccc3F)CC2)c1C`, the max activation is -6.07% (inactive). To `Nc1nc(/C(=C/CC(=O)O)C(=O)N[C@@H]2C(=O)N3C(C(=O)O)=CCS[C@H]23)cs1` belongs 4.45% (inactive); to `CSc1ncnc2c1ncn2CC(=O)C1CCC2C3CCC4=CC(=O)CCC4(C)C3CCC12C` (stereo not drawn), 53.2% (active). To `COc1cccc(CNC(=O)CN2C(=O)CCc3cc(S(=O)(=O)N4CCOCC4)ccc32)c1` belongs 7.79% (inactive); to `Nc1ccccc1SC(C[N+](=O)[O-])c1ccccc1` (stereo not drawn), 0.396% (inactive); to `COc1ccc2cc(CNc3ccc(OC)c(OC)c3)c(=O)n(CC(=O)Nc3ccccc3F)c2c1`, 2.84% (inactive). With `CCC1CN(S(=O)(=O)c2cc(-c3cc(C)no3)ccc2C)c2cc(C)ccc2O1` (stereo not drawn) the figure was -8.75% (inactive); with `CC(CCc1ccc(O)cc1)NCc1ccc(Cl)cc1Cl` (stereo not drawn), 91.1% (active); with `Cc1cccc(C(=O)OC(C)C(=O)NC2CCCc3ccccc32)c1O` (stereo not drawn), -10.5% (inactive).

For `CCCS(=O)(=O)c1ncc(Cl)c(C(=O)Nc2scc(-c3ccccc3)c2C(=O)OCC)n1`, the max activation is -8.93% (inactive). Consider `O=C(Cn1cnc2c(oc3ccccc32)c1=O)Nc1ccc(OC(F)(F)F)cc1`, for which the max activation is 2.62% (inactive). In the case of `NC(=O)C1(N2CCCCC2)CCN(C(=S)Nc2ccc(Cl)cc2)CC1`, the max activation was 32.5% (active). Regarding `CN(Cc1cccc2ncccc12)C(=O)CC1C(=O)NCCN1Cc1ccc(F)cc1` (stereo not drawn), the max activation is 32.9% (active). In the case of `CN[C@@H]1[C@@H](O)[C@@H](O[C@@H]2[C@H](O)[C@H](O[C@H]3OC(CN)=CC[C@H]3N)[C@@H](N)C[C@H]2N)OCC1(C)O` (stereo partly drawn), the max activation is -3.05% (inactive). On to `Cn1c(=O)c2c(nc(Br)n2CCSc2nc3ccccc3o2)n(C)c1=O`, for which the max activation was 4.26% (inactive). With `Cn1c(=O)[nH]c(=O)c2c1nc(Br)n2CCCCSc1nc2ccccc2o1` the figure was 40.9% (active); with `Cc1cc(C)cc(C(=O)N(CCc2ccccc2)C2=CC3CCC(C2)N3C)c1` (stereo not drawn), -13.4% (inactive).

The values above are taken from PubChem BioAssay AID652048 (National Center for Advancing Translational Sciences (NCATS), 2013).
